# Compounds without any hit were thinned out: in the full panel of roughly 79,000, 15% have a hit. Unmarked numbers belong to inactive results. Active and inactive are the calls of the source. Cut-off read from the data, not from the text of the source: active = growth inhibition above about 70%; inactive = the rest.
# Assay: NCI Yeast Anticancer Drug Screen. Data for the rad50 strain (AID 155);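 note: 0% = growth of vehicle-only cultures of the same strain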
# Details: S. cerevisiae rad50 strain growth inhibition; at 5.0 µM (retest, dose inferred, filed as 0.5); hits give high values
# Procedure, shortened: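 Inhibition values express reduced yeast growth in compound-treated cultures relative to vehicle-treated controls.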
row,SMILES,growth inhibition
1,NC(=O)NC(=O)N/N=C/c1ccc([N+](=O)[O-])o1,2%
2,O=[N+]([O-])/C=C\c1csc2ccccc12,94% (active)
3,O=[N+]([O-])c1ccc2c(c1)CCc1ccccc1-2,10%
4,CC1=C(C)CC2C(=O)C(C(O)CC(C)C)=CC(=O)C2C1 (stereo not given),-4%
5,CCC(=O)OC1CCC(C2CCCCC2)CC1 (stereo not given),3%
6,Cc1cc(C2C(O)C(c3cc(C)on3)C2(C)O)no1 (stereo not given),0%
7,CC(C)C(Sc1nc(-c2ccccc2)c(-c2ccccc2)[nH]1)C(=O)NN (stereo not given),-7%
8,C/C(=N\NC(=O)N/N=C(\C)c1ccccn1)c1ccccn1,0%
9,COC(=O)CCCCCCCCCCC(=O)O,-3%
10,CCCCCCCCCCCCNC(=O)C[n+]1cccc(C(N)=O)c1,3%
11,Nc1ccccc1N=Cc1ccccc1O,-12%
12,N#Cc1c(-c2ccc(Cl)cc2)c2c(n(C3OC(CO)C(O)C(O)C3O)c1=S)CCCC2 (stereo not given),-3%
13,CC(C)(C)CC(C)(C)N[P+](NC(C)(C)CC(C)(C)C)(NC(C)(C)CC(C)(C)C)NC(C)(C)CC(C)(C)C,89% (active)
14,CC(=O)OC1C(OC(C)=O)C2C(C)CC3OC(=O)C(C)C3CC2(C)C1OC(C)=O (stereo not given),-7%
15,NNC(=O)c1ccc(N)cc1O,-1%
16,Nc1ccc2c(c1)C(=O)c1ccccc1-2,9%
17,Cc1cn(C(C#N)=C(C#N)C#N)c2ccccc12,0%
18,FC(F)(F)COP1(OCC(F)(F)F)=NP(OCC(F)(F)F)(OCC(F)(F)F)=NP(c2ccccc2)(c2ccccc2)=N1,0%
19,O=c1oc(-c2ccccc2Br)ns1,0%
20,CC(=O)N1C(C(=O)NNc2ccccc2)CSC1c1ccccc1 (stereo not given),71% (active)

row,SMILES,growth inhibition
1,O=[N+]([O-])/C=C/c1cc2c(ccc3ccccc32)[nH]1,61%
2,CN(C)CCCC1(c2ccccc2)SC(C)(C)c2ccc(Cl)cc21 (stereo not given),-36%
3,O=c1[nH]c2ccccc2c2oc3ccccc3c12,-14%
4,O=C(c1ccccc1)c1cn(/N=C\c2ccccc2)c(=O)nc1-c1ccccc1,-3%
5,Cc1ccc(S(=O)(=O)OCCc2ccc(Cl)cc2)cc1,-10%
6,COC(=O)CC1(O)c2cc(OC)c3cccc(OC)c3c2CCC1(C)C(=O)OC (stereo not given),88% (active)
7,CC(C)CC(NC(=O)SCc1ccccc1)C(=O)O (stereo not given),-2%
8,COc1ccc(/C=C/c2ccnc3ccccc23)cc1,24%
9,N#CC1=C(N)OC(/C=C/c2ccccc2)=C(C#N)C1c1ccccc1 (stereo not given),33%
10,COc1ccc(C(=O)C(CN2CCOCC2)CN2CCOCC2)cc1,11%
11,N/N=C(/N)SCCCCCCCCCCS/C(N)=N/N,-6%
12,OC(CBr)C[n+]1cccc2cc(Cl)ccc21 (stereo not given),6%
13,O=C(O)C1C(C(=O)Nc2ccc3c(c2)Cc2ccccc2-3)C2(Cl)C(Cl)=C(Cl)C1(Cl)C2(Cl)Cl (stereo not given),31%
14,CSc1nc(COC(=O)NC(C)C)c(COC(=O)NC(C)C)n1-c1ccccc1,-12%
15,CC(C)C[NH-].CC(C)C[NH-].[Cl][Pt+2]([Cl])([Cl])[Cl],72% (active)
16,c1ccc(N=c2sc3ccccc3sc2=Nc2ccccc2)cc1,94% (active)
17,[Cl-].[La+3].[O-]/N=C(\c1ccccc1)c1ccccn1.[O-]/N=C(\c1ccccc1)c1ccccn1.[O-]/N=C(\c1ccccc1)c1ccccn1,42%
18,Clc1ccc(SSN2CCCCC2)cc1,2%
19,CCC(O)C(O)(c1ccccc1)c1nc2ccccc2s1 (stereo not given),-9%
20,ONC(=Nc1cccc2ccccc12)C(=Nc1cccc2ccccc12)NO,9%

# Same assay, conditions: S. cerevisiae rad50 strain growth inhibition; at 50.0 µM (retest, dose inferred, filed as 5.0); hits give high values
row,SMILES,growth inhibition
1,NC(=O)NC(=O)N/N=C/c1ccc([N+](=O)[O-])o1,25%
2,O=[N+]([O-])/C=C\c1csc2ccccc12,99% (active)
3,O=[N+]([O-])c1ccc2c(c1)CCc1ccccc1-2,77% (active)
4,CC1=C(C)CC2C(=O)C(C(O)CC(C)C)=CC(=O)C2C1 (stereo not given),91% (active)
5,CCC(=O)OC1CCC(C2CCCCC2)CC1 (stereo not given),8%
6,Cc1cc(C2C(O)C(c3cc(C)on3)C2(C)O)no1 (stereo not given),0%
7,CC(C)C(Sc1nc(-c2ccccc2)c(-c2ccccc2)[nH]1)C(=O)NN (stereo not given),91% (active)
8,C/C(=N\NC(=O)N/N=C(\C)c1ccccn1)c1ccccn1,16%
9,COC(=O)CCCCCCCCCCC(=O)O,-4%
10,CCCCCCCCCCCCNC(=O)C[n+]1cccc(C(N)=O)c1,88% (active)
11,Nc1ccccc1N=Cc1ccccc1O,54%
12,N#Cc1c(-c2ccc(Cl)cc2)c2c(n(C3OC(CO)C(O)C(O)C3O)c1=S)CCCC2 (stereo not given),88% (active)
13,CC(C)(C)CC(C)(C)N[P+](NC(C)(C)CC(C)(C)C)(NC(C)(C)CC(C)(C)C)NC(C)(C)CC(C)(C)C,98% (active)
14,CC(=O)OC1C(OC(C)=O)C2C(C)CC3OC(=O)C(C)C3CC2(C)C1OC(C)=O (stereo not given),71% (active)
15,NNC(=O)c1ccc(N)cc1O,-5%
16,Nc1ccc2c(c1)C(=O)c1ccccc1-2,57%
17,Cc1cn(C(C#N)=C(C#N)C#N)c2ccccc12,25%
18,FC(F)(F)COP1(OCC(F)(F)F)=NP(OCC(F)(F)F)(OCC(F)(F)F)=NP(c2ccccc2)(c2ccccc2)=N1,-4%
19,O=c1oc(-c2ccccc2Br)ns1,99% (active)
20,CC(=O)N1C(C(=O)NNc2ccccc2)CSC1c1ccccc1 (stereo not given),90% (active)

row,SMILES,growth inhibition
1,O=[N+]([O-])/C=C/c1cc2c(ccc3ccccc32)[nH]1,98% (active)
2,CN(C)CCCC1(c2ccccc2)SC(C)(C)c2ccc(Cl)cc21 (stereo not given),28%
3,O=c1[nH]c2ccccc2c2oc3ccccc3c12,83% (active)
4,O=C(c1ccccc1)c1cn(/N=C\c2ccccc2)c(=O)nc1-c1ccccc1,61%
5,Cc1ccc(S(=O)(=O)OCCc2ccc(Cl)cc2)cc1,-21%
6,COC(=O)CC1(O)c2cc(OC)c3cccc(OC)c3c2CCC1(C)C(=O)OC (stereo not given),97% (active)
7,CC(C)CC(NC(=O)SCc1ccccc1)C(=O)O (stereo not given),35%
8,COc1ccc(/C=C/c2ccnc3ccccc23)cc1,98% (active)
9,N#CC1=C(N)OC(/C=C/c2ccccc2)=C(C#N)C1c1ccccc1 (stereo not given),81% (active)
10,COc1ccc(C(=O)C(CN2CCOCC2)CN2CCOCC2)cc1,-10%
11,N/N=C(/N)SCCCCCCCCCCS/C(N)=N/N,5%
12,OC(CBr)C[n+]1cccc2cc(Cl)ccc21 (stereo not given),5%
13,O=C(O)C1C(C(=O)Nc2ccc3c(c2)Cc2ccccc2-3)C2(Cl)C(Cl)=C(Cl)C1(Cl)C2(Cl)Cl (stereo not given),99% (active)
14,CSc1nc(COC(=O)NC(C)C)c(COC(=O)NC(C)C)n1-c1ccccc1,11%
15,CC(C)C[NH-].CC(C)C[NH-].[Cl][Pt+2]([Cl])([Cl])[Cl],98% (active)
16,c1ccc(N=c2sc3ccccc3sc2=Nc2ccccc2)cc1,32%
17,[Cl-].[La+3].[O-]/N=C(\c1ccccc1)c1ccccn1.[O-]/N=C(\c1ccccc1)c1ccccn1.[O-]/N=C(\c1ccccc1)c1ccccn1,63%
18,Clc1ccc(SSN2CCCCC2)cc1,65%
19,CCC(O)C(O)(c1ccccc1)c1nc2ccccc2s1 (stereo not given),15%
20,ONC(=Nc1cccc2ccccc12)C(=Nc1cccc2ccccc12)NO,65%

# — PubChem BioAssay (NCI)
